# The entries come from a sample that favours hits as a whole.
# Dicer processing: blocks human Dicer maturation of pre-miR-21; z-score at 25 µM; cat-ELCCA pre-miR-21 Dicer processing, chemiluminescence; stronger effect = higher value; Q9UPY3; 6% of 47,000 active; in the data active = z-score above about 3, passing the limit was not always enough;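 also: plate controls were vehicle for no effect and no enzyme for full effect; higher signal means more uncleaved substrate so more Dicer inhibition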
# The depositor's hits bear a star.
SMILES,Dicer processing
Cn1cnnc1SCC(=O)N1c2ccccc2CCc2ccccc21,0.92
COc1cccc(C2C3=C(CC(C)(C)CC3=O)Nc3ccc4ccccc4c32)c1OC (stereo unspecified),-0.52
COc1cc(OC)c(C2C(C#N)=C(N)Oc3n[nH]c(-c4ccccc4)c32)c(OC)c1 (stereo unspecified),-6.1
Cc1nc2c(cnn2-c2ccccc2)c(=O)n1-c1cccc2ccccc12,3.2*
Cc1ccc(OS(=O)(=O)c2cc(Cl)c(Cl)cc2Cl)c(Br)c1,-0.58
CSc1ccc(/C=C/c2noc(-c3ccccc3O)n2)cc1,-1.9
COc1cccc(C=Nc2ccc(S(=O)(=O)/N=C(N)/N=C/c3cccc(OC)c3O)cc2)c1O,-0.79
CC1=C(C(=O)OCC2CCCO2)C(c2ccc(-c3ccccc3)cc2)C2=C(CC(C)(C)CC2=O)N1 (stereo unspecified),2.5
CSc1nnc(SCc2csc(-c3ccc(C(F)(F)F)cc3)n2)s1,0
O=C(c1cccs1)c1cn(CCOc2ccc(F)cc2)c2ccccc12,3.5*
CSC(=NCc1cccs1)NC(=O)c1c(Cl)cccc1Cl,-0.38
COc1ccc(O)c(C2=NN3C(C2)c2cccc(OC)c2OC3c2cccnc2)c1 (stereo unspecified),0.4
Cc1ccc(C(=O)CC2(O)C(=O)N(C)c3ccccc32)c(C)c1 (stereo unspecified),0.81
Cc1n[nH]c(C)c1Sc1nnnn1-c1ccccc1,-1.7
CC(C)(C)C(=O)c1cn(CC(=O)N2CCCc3ccccc32)c2ccccc12,1
CCCCn1c2ccccc2c2nc3cc(OC)c(OC)cc3nc21,1
Nc1nc(COc2cccc3cccnc23)nc(Nc2ccc(Cl)cc2)n1,-1
Clc1ccc(/C=N/Nc2ncnc3sc4c(c23)CCCC4)cc1,1
O=C(Nc1ccc2ccccc2n1)Nc1ccccc1F,-2.5
COc1cc(OC)cc(N2C(=O)C3CC(C)=C(C)CC3C2=O)c1 (stereo unspecified),-2.2
CC(C)(C)c1ccc(S/C(=C/C(=O)O)C(=O)O)cc1,-0.41
CCOC(=O)C1=C(C)N=C2SC(C)C(=O)N2C1c1ccccc1Cl (stereo unspecified),-1.1
Cc1ccc(CNc2ccc(N3CCOCC3)cc2)s1,4*
O=C(NCC1CCCO1)c1cc2n(n1)C(C(F)(F)F)CC(c1ccc3c(c1)OCO3)N2 (stereo unspecified),-1.6
O=C1CC(c2ccccc2)CC2=C1C(c1cccnc1)Nc1ccccc1N2 (stereo unspecified),0.31
SMILES,Dicer processing
CCN(CC)C(=S)NC(=S)c1ccc(C)cc1,16*
Cc1ccc(NS(=O)(=O)c2ccc(S(N)(=O)=O)cc2)cc1,-1.7
O=C1Nc2ccc(Br)cc2C12OCCCO2,2.9
COc1ccc(OCc2c(C#N)c3ccccc3n2C)cc1,0.02
COc1ccccc1N1CCN(C(=O)C(C)Oc2ccnc3c(C)ccc(C)c23)CC1 (stereo unspecified),3.6*
Cc1nnc(SCC#CCO)s1,12
COC(=O)c1ccc(S(=O)(=O)NC2CCN(Cc3ccccc3)CC2)n1C,0.61
c1ccc2oc(NC3=NCN(CCN4CCOCC4)CN3)nc2c1,-0.36
CCOC(=O)c1c(NC(=O)CSc2nnc3c(n2)[nH]c2ccccc23)sc2c1CCCC2,0.97
O=C(CN1CCCCC1)N1c2ccccc2Sc2ccccc21,-0.03
O=C(NCc1ccccc1)N1CC2C=CC1C2 (stereo unspecified),6.2*
Cc1c(/C=N/NC(=O)NCc2ccccc2)sc2ccccc12,5.4*
C=C(C)c1cccc(C(C)(C)NC(=O)NCc2ccc(Cl)cc2)c1,0.35
O=C(N/N=C/c1cccc(C(F)(F)F)c1)c1cccn1-c1ccc(F)cc1,0.51
S=c1[nH]nc(NCCc2ccc(Cl)cc2)s1,3.3*
Cc1c(C(=O)O)cc(C(C)(C)C)n1-c1ccccc1,0.95
CCOc1cccc(C(c2c[nH]c3ccccc23)c2c[nH]c3ccccc23)c1O,6.4*
CC1(C)OC(=O)c2ccccc2-c2ccccc21,0.83
C=CCN1C(=O)C2(/C(=C(/O)c3ccc(F)cc3)C(=O)C(=O)N2CCN2CCOCC2)c2ccccc21 (stereo unspecified),4.5*
Cc1onc(-c2ccccc2)c1C(=O)Nc1ccc(OC(=O)c2c(-c3ccccc3)noc2C)cc1,-1.5
O=c1[nH]c(=S)ccn1-c1nc(-c2ccccc2)sc1-c1ccccc1,0.11
Cn1nc(C(F)(F)F)c(-c2ccccc2)c1NC(=O)c1ccc(F)cc1,-0.74
CC1=C(C(=O)OCCc2ccccc2)C(c2ccccc2Br)C2=C(CCCC2=O)N1 (stereo unspecified),-0.45
CCSc1nnc2c(n1)OC(CC)=Nc1ccccc1-2,-1.2
O=C(OCc1ccc(Cl)cc1)c1cnc(Sc2ccc(Cl)cc2)nc1C(F)(F)F,-4
SMILES,Dicer processing
COC(=O)c1sc(-c2ccc(Cl)cc2)cc1NC(=O)c1cccnc1Oc1ccccc1,1.9
NC(=O)c1cccc2cccc(I)c12,-0.25
CCCCSC1=C(C#N)C(=O)NC(c2ccc(O)cc2)S1 (stereo unspecified),-0.9
O=C(O)C1c2ccccc2Oc2ccccc21,0.95
CS/C(=C(/C#N)S(=O)(=O)C(C)C)N1CCCCC1,4.2*
CCCCNC(=O)c1cc2cccc([N+](=O)[O-])c2[nH]1,1.1
CN1CCN(C(c2ccccc2)c2ccc(Cl)cc2)CC1 (stereo unspecified),-0.11
CCCc1n(CC(O)COc2cccc(OC)c2)c2ccccc2[n+]1C (stereo unspecified),-0.34
COC(=O)c1sc(-c2ccc(Cl)cc2)cc1NC(=O)Nc1cccs1,3.4*
Cc1nc2c(cnn2-c2ccccc2)c(=O)n1/N=C/c1cccs1,2
Cc1cc(Cl)ccc1OC(C)C(=O)Nc1sc2c(c1C(N)=O)CCCC2 (stereo unspecified),1.3
CSc1nc2n(n1)C(N)=C(C#N)C(c1ccccc1)N2 (stereo unspecified),-1.9
Nc1ccc(-c2nc3ccc(C(=O)O)cc3s2)cc1,0.3
COc1cc2ncnc(NC(C)C)c2cc1OC,-0.54
Cn1c(=O)c2c(nc(Br)n2Cc2ccc(Cl)cc2)n(C)c1=O,4.2*
COc1cccc(C2c3c(oc4ccccc4c3=O)C(=O)N2Cc2ccc3c(c2)OCO3)c1 (stereo unspecified),0.35
O=C(O)/C=C/C(=O)Nc1ccc(C2CCCCC2)cc1,1.4
C(=N\OCc1nnc(-c2ccc3ccccc3c2)o1)/c1cccc2c1OCO2,-1.7
COC(=O)c1cncc(C(=O)OC)c1,-1.1
CC(=O)Oc1ccc(-c2nc3ccc(C(=O)O)cc3s2)cc1,0.17
N#C/C(=C\c1ccccc1Cl)S(=O)(=O)c1ccccn1,1.3
O=C1CCC(=O)N1CNc1cc(C(F)(F)F)cc(C(F)(F)F)c1,3.9*
Cc1nnsc1-c1nnc(-c2cccc3ccccc23)o1,0.49
CCCCSC1=C(C#N)C(=O)NC(c2ccc(O)c(OC)c2)S1 (stereo unspecified),3.1*
CCOC(=O)CCn1cnc2c1c(=O)n(C)c(=O)n2C,5.2
SMILES,Dicer processing
O=C1c2ccccc2-c2nc3cc(Cl)ccc3nc21,-0.16
COc1ccc(C2CC(=O)C3=C(C2)NC(C)=C(C(=O)OC(C)C)C3c2ccc(F)cc2)cc1 (stereo unspecified),-0.25
C=C(C)c1cccc(C(C)(C)NC(=O)NCCc2ccc(S(N)(=O)=O)cc2)c1,3.9*
O=C(CC1(O)C(=O)Nc2ccc(Br)cc21)c1cccs1 (stereo unspecified),-1.9
Cc1ccc(C(C)NC(=S)Nc2ccc(Cl)cc2)c(C)c1 (stereo unspecified),-0.11
COc1ccc(C2C3C(=O)N(Cc4ccccc4)C(=O)C3ON2c2ccccc2)cc1 (stereo unspecified),0.46
O=C(CC1(O)C(=O)N(Cc2ccccc2)c2ccc(Br)cc21)c1ccccn1 (stereo unspecified),1.6
O=C1CC(CS(=O)(=O)c2ccc(C(F)(F)F)cn2)=NN1c1cccc(C(F)(F)F)c1,0.98
CCCOC(=O)C1=C(C)NC2=C(C(=O)CC(C)(C)C2)C1c1ccc(O)c(OC)c1 (stereo unspecified),-0.93
